# Screens from PubChem BioAssay.
# PrPC TRFRET = reduces human prion protein on the cell surface; cell surface PrPC, TR-FRET read-out; P04156; actives 0.43% (n = 370,000); inhibition, % at 13.8 µM; in the data active means inhibition above about 24%; further: 0% = median of the test wells and 100% = reference compound wells
# BJeLR viability = BJeLR cell viability loss; inhibition, % (concentration not given with the values); actives 0.17% (n = 300,000); AID 1554; BJeLR (HRASV12) viability, CellTiter-Glo ATP luminescence, 48 h; in the data active means inhibition above about 50%
# FBA Mtb inh = Mtb fructose-bisphosphate aldolase inhibition | purified M. tuberculosis FBA, fluorescence read-out | AID 588726 | P9WQA3 | actives 2.3% (n = 360,000) | inhibition, % at 1 µM; in the data active means inhibition above about 27%;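 further: 0% = vehicle and 100% = reference inhibitor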
# Target sequence (P9WQA3 whole entry, looked up): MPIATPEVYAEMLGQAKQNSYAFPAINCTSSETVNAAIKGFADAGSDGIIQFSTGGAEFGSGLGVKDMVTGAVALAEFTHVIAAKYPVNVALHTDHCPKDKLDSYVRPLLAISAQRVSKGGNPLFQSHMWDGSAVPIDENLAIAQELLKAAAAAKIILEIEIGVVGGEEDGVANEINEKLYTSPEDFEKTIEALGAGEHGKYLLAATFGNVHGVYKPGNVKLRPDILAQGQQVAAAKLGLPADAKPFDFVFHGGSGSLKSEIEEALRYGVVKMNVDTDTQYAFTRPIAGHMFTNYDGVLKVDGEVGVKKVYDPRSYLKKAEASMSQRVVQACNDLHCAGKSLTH
# RecA intein inh = blocks M. tuberculosis RecA intein splicing | cell-free RecA intein splicing, fluorescence | inhibition, % (no concentration beside the values) | actives 0.75% (n = 290,000) | AID 2221; in the data active means inhibition above about 30%;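 further: 0% = vehicle wells and 100% = reference inhibitor control wells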
# GDH-TPI inh = inhibits GDH-TPI coupling enzymes, artifact for Mtb FBA screen; inhibition, % at 4.8 µM; GDH-TPI coupled enzyme counterscreen, NADH absorbance; AID 588335; actives 1.2% (n = 360,000); in the data active means inhibition above about 30%;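 further: 0% = DMSO wells and 100% = wells lacking the enzyme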
# Starred values were filed as active, the others as inactive; . = no result given; + = active, no number. Compounds with a hit are over-represented: about 4.2% of the library has one in this group of screens.
SMILES,PrPC TRFRET,BJeLR viability,FBA Mtb inh,RecA intein inh,GDH-TPI inh
CNc1cncc(-c2cccc(OC)c2F)n1,-2,.,+,.,5
COc1ccc(C(=O)N/N=C(/C)c2cccc(NC(=O)c3ccncc3)c2)cc1OC,5,-3,-1,-2,5
CCC(=O)/C=C1\Sc2ccc(OC)cc2N1CC,7,-7,0,-7,31*
Cc1nn(CCC(=O)NNC(=O)Nc2ccc(Cl)cc2)c(C)c1[N+](=O)[O-],4,.,.,.,.
COc1ccc2nc(C)cc(N/N=C/c3ccc(F)cc3)c2c1,-8,93*,2,-1,6
C(C#CCCCCCCCCC[n+]1ccccc1)#CCCCCCCCCC[n+]1ccccc1,17,52*,-3,5,1
Cc1ccc(CNc2ccc(O)cc2)cc1,-14,2,-1,85*,6
COc1ccc(S[C@]2(C(=O)N3CCN(C(C)=O)CC3)CC(=O)N(C(=O)c3ccccc3)[C@@H]2c2ccc(OC)cc2)cc1,-3,.,.,.,.
Cc1ccc(NCc2ccccc2O)cc1,1,-8,8,-2,-4
O=C1C(Cl)=C(NC(=O)c2ccccc2)C(=O)C(Cl)=C1NC(=O)c1ccccc1,-19,5,5,23,34*
CSc1ccc(/C=C(/NC(=O)c2ccco2)C(=O)NCc2ccco2)cc1,-13,-2,1,-1,41*
Cc1ccc(C(=O)N2CCC(Oc3cccnc3)CC2)c(C)c1,6,.,.,.,.
Cc1[nH]nc2c1C(c1ccc(-c3ccc(Cl)cc3)o1)C(C#N)=C(N)O2 (stereo not given),2,-23,-4,68*,-11
CCOCCCn1c(=NC(=O)c2ccco2)c(C(=O)OCC)cc2c(=O)n3cccc(C)c3nc21,-12,-3,+,-177,17
N#CCC[C@@H]1CC[C@]2(CCCN(C(=O)c3cccnc3)C2)O1,6,.,.,.,.
COc1ccc(Nc2ncnc3ccc(Br)cc23)cc1OC,.,3,-2,2,8
COc1cccc(CSc2nc3ccccc3cc2C=O)c1,0,58*,6,9,-4
CCn1c(O)c(N=NC(=O)CNC(=O)c2ccccc2F)c2ccccc21,-42,5,1,2,26
CC(O)/C=C/C1OC(=O)CC1Nc1ccc(C=O)cc1 (stereo not given),2,0,0,-3,34*
O=C(Nc1cccc(Cl)c1)NN(c1ccccc1)C1CCS(=O)(=O)C1 (stereo not given),6,.,.,.,.
Cc1ccc(C(O)(C(=O)NN(C(=O)c2ccccc2)c2ccccc2)c2ccc(C)cc2)cc1,11,10,-1,0,6
CC1CCN(c2ccc(C(=O)O)cc2NS(=O)(=O)c2ccccc2)CC1,6,.,.,.,.
CC(C)N1CCCCC(NC(=O)c2cccs2)C1=O (stereo not given),-3,.,.,.,.
O=C1NC(=Nc2ccccc2)S/C1=C\c1cccnc1,3,-3,0,9,33*
O=C(O)C(O)C(O)c1nc2ccccc2[nH]1 (stereo not given),-3,0,0,0,0
SMILES,PrPC TRFRET,BJeLR viability,FBA Mtb inh,RecA intein inh,GDH-TPI inh
COP(=O)(CC(=O)OC(C)(C)C)C(CC(C)C)NC(=O)OCc1ccccc1 (stereo not given),-4,.,.,.,.
Cc1ccc(Cn2ncc(Cl)c(Cl)c2=O)cc1,1,9,2,38*,-6
CCS(=O)(=O)N1Cc2ccccc2CC1C(=O)OCC(=O)Nc1ccc(C)cc1 (stereo not given),5,1,1,4,117*
CCCCNC(=O)C1CCC(CNc2nc(=S)[nH]c3ccccc23)CC1 (stereo not given),-1,-8,6,.,1
CC(=O)c1ccc(NC(=S)NNC(=O)c2ccncc2)cc1,-6,0,1,1,32*
Cc1ccnc(N/C=C(/NC(=O)c2ccccc2)C(=O)N/N=C\c2ccc(Cl)cc2)n1,7,2,-5,0,91*
COC(=O)[C@]12C[C@H](CC(=O)NCCC(C)C)C(=O)N(Cc3ccc4c(c3)OCO4)C1=C[C@H](C(C)C)O[C@@H]2C1CC1,2,.,.,.,.
COc1ccc2cc(CNCCOCCOCCNCc3ccc4cc(OC)ccc4c3)ccc2c1,32*,.,3,.,5
CN(C)Cc1c(O)ccc2[nH]cnc12,-2,0,-3,-3,-4
O=C(/C=C/c1ccco1)NC(=S)Nc1ccccn1,-7,12,1,2,40*
C/C(=N\NC(=O)c1ccccc1)c1ccc2c(c1)OCO2,1,2,1,-2,-6
O=c1cc(CN2CCOCC2)c2cc(Cl)c(O)cc2o1,-6,1,+,-203,-1
Nc1[nH]c(C(=O)c2ccc(Br)cc2)c(-c2ccncc2)c1C(=O)c1ccccc1,-10,.,.,.,.
CCOc1cc(/C=C(/C#N)C(=O)Nc2ccc(O)cc2)cc(Br)c1O,-3,29,-21,60*,2
COc1ccc(-c2nc3ccc([N+](=O)[O-])cc3[nH]2)cc1,-15,-21,-4,2,19
COCc1c(C(C)C)nc(C(C)C)c(/C=C/[C@@H](O)C[C@@H](O)CC(=O)O)c1-c1ccc(F)cc1,.,72*,.,4,.
C[C@H]1[C@H](c2ccccc2)OC(O)([C@H](Cc2ccccc2)NC(=O)OC(C)(C)C)CN1C (stereo not given in full),-5,.,.,.,.
c1ccc(Cn2ccc3ccc(-c4ccc5ccn(Cc6cccc(Oc7ccccc7)c6)c5c4)cc32)cc1,1,.,.,.,.
Cn1c(=O)c2cc(NC(=O)CCc3cccnc3)ccc2n1Cc1ccc(F)cc1,-4,.,175*,.,8
O=c1ccc2cc(O)c(O)cc2o1,6,-11,115*,-155,9
Cc1ccc(-n2nc3ccc(NC(=O)C(C)C)cc3n2)cc1,-3,-3,23,8,-2
CN1CCCN(S(=O)(=O)c2ccc3c(c2)CCC(=O)N3)CC1,-8,.,.,.,.
CSc1ccccc1NC(=O)Nc1cccc(Cl)c1,17,1,-3,2,1
COc1ccc(/C=C2\Oc3cc(OCC(=O)N4CCC[C@H]4C(=O)O)ccc3C2=O)c(OC)c1OC,-50,-3,-2,4,38*
CNC(=O)C1CCN(S(=O)(=O)c2c(C)noc2/C=C/N(C)C)CC1,-3,8,-4,0,35*
COC(=O)c1cc2c(c3c4cc(OC)ccc4n(S(=O)(=O)c4ccc(OC)cc4)c13)C(=O)N(Cc1ccc(N(C)C)cc1)C2,3,.,.,.,.
COc1ccc(-c2ccc(C(c3c(C)[nH][nH]c3=O)c3c(C)[nH][nH]c3=O)o2)c([N+](=O)[O-])c1,-7,.,-1,.,-4
COc1cc(C=NNC(=O)c2ccc(NS(=O)(=O)c3cccs3)cc2)cc(Br)c1O,3,.,1,.,52*
CCO/C(C)=N/n1c2nc3ccccc3nc2c2c(=O)n(Cc3ccccc3Cl)c(C)nc21,-25,3,-4,0,33*
CN1[C@@H](Cc2ccccc2)COc2cccc(F)c2S1(=O)=O,-12,.,.,.,.
